Tau fluor counter = Counterscreen qHTS for Inhibitors of Tau Fibril Formation, Fluorescence Polarization | Potency, µM (titrated, usually from 57.7 µM), for the others: at the top dose activity change, negative = decrease | tau K18 P301L Alexa594 fluorescence, heparin fibrillization | actives 0.93% (n = 280,000); also: nearly all actives have a fitted effect of over 55% in size
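Human tau K18 P301L (15 uM unlabeled, 0.24 uM Alexa 594-labeled) in 100 mM sodium acetate pH 7 with 20 uM heparin, 6 hr at 37 C. ThT 30 uM added, 1 hr ambient; Alexa 594 FP and total fluorescence read at 555/632 nm.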
TRb-SRC2 inh = qHTS for Inhibitors of the Interaction of Thyroid Hormone Receptor and Steroid Receptor Coregulator 2; Thyroid hormone receptor beta (Homo sapiens), P10828; TRbeta-SRC2 peptide binding, fluorescence polarization; receptor liganded with 1 µM T3; Potency, µM (top dose mostly 106 µM), for inactives: top-dose activity change, negative = inhibition, usual class: inhibitors; actives 0.065% (n = 280,000);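 also: plate controls were bound peptide for no effect and peptide without receptor for full effect; nearly all actives have a fitted effect of over 50% in size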
Target sequence (P10828 whole entry, looked up): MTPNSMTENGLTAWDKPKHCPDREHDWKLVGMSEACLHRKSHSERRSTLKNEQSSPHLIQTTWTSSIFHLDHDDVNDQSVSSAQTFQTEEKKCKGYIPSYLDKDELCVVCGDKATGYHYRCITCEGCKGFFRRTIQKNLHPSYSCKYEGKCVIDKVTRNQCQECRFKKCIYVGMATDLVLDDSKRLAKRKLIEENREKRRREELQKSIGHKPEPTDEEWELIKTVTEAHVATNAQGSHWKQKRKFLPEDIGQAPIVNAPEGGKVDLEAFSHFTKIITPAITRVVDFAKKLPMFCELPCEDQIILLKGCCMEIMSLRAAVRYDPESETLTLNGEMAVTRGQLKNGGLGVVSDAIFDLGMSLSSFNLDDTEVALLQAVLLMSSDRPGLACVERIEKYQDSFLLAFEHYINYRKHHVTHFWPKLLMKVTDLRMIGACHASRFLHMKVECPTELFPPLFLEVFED
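Human TRb ligand-binding domain (0.6 uM) is mixed with 20 nM Texas Red SRC2 peptide and 1 uM T3; after compound addition and 5 hr at ambient temperature, polarization is measured and normalized to unbound and bound controls.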
Tau FP inhib = qHTS for Inhibitors of Tau Fibril Formation, Fluorescence Polarization; K18 P301L tau heparin fibrillization, Alexa594 FP, 6 h; Potency, µM (highest dose often 57.7 µM), without a hit: at the highest dose activity, negative = inhibition, hits mostly inhibitors; Microtubule-associated protein tau (Homo sapiens), P10636; actives 0.39% (n = 280,000); also: nearly all actives have a fitted effect of over 55% in size
Target sequence (P10636 561-689 P618L limits assumed): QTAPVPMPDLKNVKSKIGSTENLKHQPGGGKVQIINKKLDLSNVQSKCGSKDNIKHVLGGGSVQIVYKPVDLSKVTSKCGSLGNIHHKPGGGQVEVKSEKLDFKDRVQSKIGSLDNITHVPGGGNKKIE
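Read-out: fluorescence polarization of Alexa 594-labeled tau (0.24 uM), 555 nm excitation, 632 nm emission. Mixtures held 15 uM unlabeled K18 P301L, compound and 20 uM heparin, pH 7 acetate buffer, incubated 6 hr at 37 C.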
Tau ThT inhib = qHTS for Inhibitors of Tau Fibril Formation, Thioflavin T Binding. Potency, µM (top dose mostly 57.4 µM), for the others: top-dose activity, negative = inhibition, actives largely listed as inhibitors. recombinant tau K18 P301L (four-repeat tau fragment), heparin-induced fibrillization, ThT fluorescence. actives 2.1% (n = 270,000). Microtubule-associated protein tau (Homo sapiens), P10636. AID 1460, 2008; also: nearly all actives have a fitted effect of over 55% in size
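In this qHTS, human K18 P301L tau is incubated with compound and heparin for 6 hr at 37 C, and Thioflavin T fluorescence then reports fibril load.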
TR SRC2 fluor cs = Total Fluorescence Counterscreen for Inhibitors of the Interaction of Thyroid Hormone Receptor and Steroid Receptor Coregulator 2; TRb/SRC2 Texas Red total fluorescence interference; AID 1479, 2009; Potency, µM (doses to about 106 µM), inactives show top-dose fluorescence change, negative = quenching; actives 0.29% (n = 280,000); active = well fitted curve in either direction with a large enough effect; inconclusive = small, poorly fitted or top-dose-only effect
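Flags fluorescent or light-absorbing compounds by total fluorescence, S + 2P, at 555 nm excitation and 632 nm emission. Mixture: 20 nM Texas Red SRC2 peptide, 0.6 uM human TRb LBD, 1 uM T3, 5% DMSO; compound exposure 5 h at ambient temperature.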
Starred values were filed as active, the others as inactive; ? = inconclusive; . = not tested or not shown; [ ] = another dose, or the depositor's remark. Compounds with a hit are over-represented: about 3.1% of the library has one in this group of screens. Unless noted, calls follow the shape of the dose curve; as a rule, active = well fitted curve in the direction sought with a large enough effect; inconclusive = small, poorly fitted or top-dose-only effect, or another doubt; inactive = no such curve, though single readings can be large; an effect the other way counts as inactive or inconclusive. Unless noted, % is scaled to controls: 0 for no effect and ±100 for the full control effect; potency is read from the fitted curve at half-maximal effect.

SMILES	Tau fluor counter	TRb-SRC2 inh	Tau FP inhib	Tau ThT inhib	TR SRC2 fluor cs
COc1ccc(C(=O)c2no[n+]([O-])c2C(=O)c2ccc(OC)cc2)cc1	-28.2%	4.4%	?	17.8µM*	-3.2%
Cc1ccc(NC(=S)Nc2ccc(C(C)C)cc2)cc1S(=O)(=O)N1CCCCCC1	7.94µM*[quencher]	-7.1%	12.6µM*	-15.3%	-2.5%
COc1ccc2nc(N3C(=O)/C(=C/c4ccccc4)NC3=S)sc2c1	?	-2.1%[53 µM]	-3.4%	3.98µM*	-1.9%[53 µM]
CCNC(=O)c1cnc2sc(N3CCC(C)CC3)nn2c1=O	-9.6%	4.5%	-8.3%	-8.6%	-2.2%
CCOC(=O)c1c(NC(=O)CSc2c[nH]c3ccccc23)sc2c1CCCC2	-5.0%	0.9%	0.8%	3.0%	-1.6%
Cc1ccccc1CN1CCc2nc(Nc3ccc4c(c3)OCCO4)ncc2C1	?	3.1%	?	?	-1.9%
Cc1ccc(-n2sc3ccccc3c2=O)cc1S(=O)(=O)N1CCCCC1	-18.8%	0.2%	31.6µM*	15.8µM*	-3.0%
CCN(c1ccccc1)S(=O)(=O)c1nnc(NC(=O)C2CCCCC2)s1	-22.0%	-2.3%	5.8%	3.55µM*	5.4%
CC1(OC(=O)c2ccc(Cl)nc2)C(=O)C=C2C=C(c3ccsc3)OC=C2C1=O (stereo unspecified)	-16.2%	5.0%	-3.7%	?	1.0%
CCn1c2ccccc2c2cc(NC(=O)c3ccc(Br)o3)ccc21	?	-13.6%	?	12.6µM*	-6.0%
COc1ccc2[nH]c(C)cc(=O)c2c1	-0.9%	-4.7%	10.7%	4.7%	-2.6%
CCc1ccc2oc(-c3cc(N=Cc4cccc(OC)c4O)ccc3O)nc2c1	?	10.0%	6.8%	14.1µM*	-0.9%
CN(C)c1nc(N/N=C/c2ccccc2O)nc(Nc2ccc(F)cc2)n1	8.91µM*[quencher]	6.2%	?	?	-2.2%
Cc1ccc(Nc2ncnc3c2nc2n3CCCC2)c(Br)c1	14.3%	-4.4%	6.1%	6.9%	20µM*[quencher]
COc1ccc2c(c1)-c1nc(/N=C/c3c(O)ccc4ccccc34)sc1CC2	?	?	?	22.4µM*	?
CNC(=O)c1c(NC(=O)/C=C/c2ccccc2)sc2c1CCC2	?	1.4%	-2.1%	14.1µM*	-3.1%
CCOc1ccc(NC(=O)CSc2nnc3scc(-c4ccc(Cl)cc4)n23)cc1	?	2.1%	-0.4%	?	-1.5%
Cc1ccc(-n2nc(C(=O)N(C)c3ccc(C)c(C)c3)c3c4ccccc4n(C)c3c2=O)cc1	-8.1%	4.2%	-6.5%	-4.6%	-1.2%
CN1C(=O)Cc2cc(S(=O)(=O)NCc3cccs3)ccc21	-6.3%	2.3%	5.7%	-8.7%	1.5%
Cc1ccc(C)c2sc(N)nc12	-0.1%	-3.3%	9.2%	-9.5%	-6.2%
Cc1ccc(-c2ccc(C3C(C#N)=C(N)Oc4n[nH]c(C)c43)o2)cc1 (stereo unspecified)	12.6µM*[quencher]	-3.7%	-11.7%	6.31µM*	-10.6%
Fc1ccc(Nc2ncnc3c2nc2n3CCCC2)cc1	-6.1%	4.1%	6.2%	-5.4%	7.4%
Cc1ccc(CN2CCCn3nc(C(=O)NCCc4ccc(Cl)cc4)cc3C2=O)cc1	11.5%	-5.1%	3.0%	-0.8%	-1.1%
CCn1c2ccccc2c2cc(NC(=O)COC(=O)c3ccccc3O)ccc21	-28.1%	-1.3%	1.2%	-3.6%	1.8%
O=C(NCc1ccco1)C1CCN(C(=O)N2CCOc3ccccc32)CC1	5.01µM*[quencher]	-5.6%	11.2%	?	2.9%
SMILES	Tau fluor counter	TRb-SRC2 inh	Tau FP inhib	Tau ThT inhib	TR SRC2 fluor cs
CCc1ccc2oc(-c3cc(NC(=O)c4cc(OC)c(OC)c(OC)c4)ccc3O)nc2c1	?	?	-1.3%	-11.2%	25.6%
C/C(N)=C(/C#N)C(=O)COC(=O)c1cc(-c2ccc(Br)cc2)nc2ccccc12	-8.0%	-10.9%[53 µM]	4.4%	-7.1%	22.4µM*[quencher]
Oc1ccc(N=Nc2cccc(Cl)c2)cc1C=Nc1ccc(N2CCOCC2)cc1	-14.6%	-9.8%	-7.4%	?	-7.6%
Cc1cc(C)cc(NC(=O)C(=O)NCC(c2cccnc2)N2CCOCC2)c1 (stereo unspecified)	-6.6%	-25.4%	-4.7%	-8.4%	?
O=C(Nc1ccc2c(c1)CCCN2C(=O)c1cccs1)c1ccccc1Cl	-3.4%	-2.1%	14.1%	-5.8%	-2.2%
C(=Nc1ccc(N2CCOCC2)cc1)c1c[nH]c2ccccc12	?	?	-10.3%	25.1µM*	-1.8%
N=c1c(-c2nc3ccccc3[nH]2)cc(C(=O)c2ccco2)nn1-c1ccccc1	?	5.3%	9.6%	15.8µM*	-1.1%
COCCCNC(=O)c1c(NC(=O)c2nc(S(C)(=O)=O)ncc2Cl)sc2c1CCCC2	-25.6%	-8.5%	-11.8%	12.6µM*	4.4%
Oc1c(Cl)cc(Cl)cc1C=Nc1ccc2c(c1)OCCO2	-19.4%	1.6%	-13.7%	15.8µM*	-2.6%
Cc1ccc2occ(CC(=O)N(Cc3ccc(Cl)cc3)Cc3ccco3)c2c1	-24.3%	?	-13.1%	?	0.355µM*[quencher]
O=C1C(=C2CCCCC2)SC(=S)N1Cc1ccco1	-21.4%	-1.3%	?	25.1µM*	-0.4%
Cc1cccc(C2=NN(c3ccccc3)[C@H](CO)[C@H]2c2ccc(Cl)cc2)c1	11.2µM*[quencher]	8.4%	?	?	3.5%
Cc1ccc(NC(=O)CSc2nnc(-c3cc4occc4n3C)n2-c2ccccc2C)c(Cl)c1	-13.5%	0.0%	-7.6%	-6.4%	9.0%
Cc1ccc(C)c(CN2C(=O)c3ccccc3Sc3ccc(C(=O)NCc4ccco4)cc32)c1	-12.1%	-2.5%	-2.0%	-3.0%	-1.9%
CC(C)(C=O)C1=CC(=O)c2ccccc2C1=O	?	-9.3%	?	8.91µM*	?
CCOc1ccc2[nH]c(=O)c(CN(Cc3ccco3)C(CC)c3nnnn3Cc3ccccc3)cc2c1 (stereo unspecified)	-12.1%	-6.4%	?	25.1µM*	0.0%
CCNC(=O)c1c(NC(=O)c2nc(S(=O)(=O)CC)ncc2Cl)sc2c1CCCC2	-27.3%	-2.8%	-16.4%	6.31µM*	?
O=C1/C(=C/c2ccccc2)CCCc2ccccc21	-16.8%	-1.5%	-6.7%	?	1.5%
Cc1cc2cc(CNC(=O)c3ccc(S(=O)(=O)N4CCOCC4)cc3)ccc2n1C	-5.1%	39.8µM*	?	?	44.7µM*[fluorescent]
CCC(NC(=O)Nc1cc(Cl)ccc1OC)c1c(-n2cccc2)sc2c1CCN(C)C2 (stereo unspecified)	?	3.3%	?	?	-4.5%
O=C(O)CC/C(=N\Nc1ccc(S(=O)(=O)N2CCOCC2)cc1[N+](=O)[O-])c1cccs1	-16.8%	-9.6%	5.8%	11.2µM*	-8.1%
O=C(/C=C/c1ccccc1)Nc1sc2c(c1C(=O)O)CCC2	?	4.3%	-1.8%	10µM*	-5.6%

High-throughput results as filed in PubChem.
